Out of some 310,000 compounds screened, about 1,400 (0.45%) were called active.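 Rule for the calls: active = B-score, a plate-corrected calcium signal, over three deviations above library mean, with baseline fluorescence within five deviations of library mean; inactive = the rest.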 The full list was thinned out, with actives kept by preference.
Molecular target: Regulator of G-protein signaling 4 (Homo sapiens) (UniProt P49798)
Assay: blockers of RGS4 function in M3R calcium signaling – cell-based, HEK293 M3R inducible RGS4, calcium flux, primary screen (AID 463165);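 note: RGS4 expression induced by doxycycline in cells with stable M3 receptor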;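 for B-score: B-score is computed from the integrated fluorescence ratio over baseline after carbachol; higher B-score means a larger calcium signal and so more RGS4 inhibition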
Settings: Fluo-4 calcium flux, at 10 µM, triggered by carbachol at its EC20; active compounds read high

Sequence of Regulator of G-protein signaling 4 (Homo sapiens) (P49798 whole entry, looked up): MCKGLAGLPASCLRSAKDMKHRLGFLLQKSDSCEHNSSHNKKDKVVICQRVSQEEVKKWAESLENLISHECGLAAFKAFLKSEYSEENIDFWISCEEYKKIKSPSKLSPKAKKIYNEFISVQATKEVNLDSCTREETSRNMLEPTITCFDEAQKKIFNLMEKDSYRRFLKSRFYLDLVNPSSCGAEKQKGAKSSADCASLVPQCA

SMILES	B-score
COc1ccc(S(=O)(=O)Nc2ccc(O)c(Sc3nc4ccccc4s3)c2)cc1	5.99 (active)
CCN(CC)S(=O)(=O)c1ccc(N2CC(C(=O)NCc3cccnc3)CC2=O)cc1 (stereo unspecified)	inactive
COc1ccc(N2CCN(C(c3cc4ccc(C)cc4[nH]c3=O)c3nnnn3C3CCCC3)CC2)cc1 (stereo unspecified)	inactive
C/C(=N\NC(=O)CSc1nc2ccccc2c(=O)n1-c1ccccc1C)c1cccs1	inactive
CCC(c1nnnn1Cc1ccco1)N(Cc1cc2cc(OC)ccc2[nH]c1=O)C1CCCCC1 (stereo unspecified)	16.8 (active)
Cc1cccc(OCCCC(=O)Nc2ccc(S(=O)(=O)N3CCCC3)cc2)c1	inactive
Cc1cc(NC(=O)CSc2nc(C(C)C)nc3sc4c(c23)CCC(C)C4)no1 (stereo unspecified)	inactive
Nc1ccccc1SC(C[N+](=O)[O-])c1ccccc1 (stereo unspecified)	7 (active)
COC(=O)c1c(C(=O)OC)c2n(c1C)CCS2	inactive
CCOC(=O)c1ccccc1NC(=O)COC(=O)CCC(=O)N1CCOCC1	inactive
NC(=O)C1CCCN(CC(=O)N2CCN(c3ccccc3)CC2)C1 (stereo unspecified)	inactive
CCCN(CCC)S(=O)(=O)c1ccc(C(=O)N2CC3CCC(CC3)C2)cc1	inactive
CCC(c1nnnn1Cc1ccco1)N(CCc1ccccc1)Cc1cc2cccc(C)c2[nH]c1=O (stereo unspecified)	inactive
Nc1ccc(-c2nnc(-c3ccccc3)o2)cc1	inactive
C=CCSc1nc2c(c(=O)[nH]1)C(C(C)C)C(C#N)=C(N)O2 (stereo unspecified)	7.64 (active)
O=C(/C=C/Sc1ncn[nH]1)c1ccc(Cl)cc1	12 (active)
COc1ccc(C(=O)CSc2nc(C)cc(C)n2)cc1[N+](=O)[O-]	inactive
CCc1nnc(NS(=O)(=O)c2ccc(N=Cc3c(C)[nH]n(-c4ccc(C)cc4)c3=O)cc2)s1	5.86 (active)
CC(=O)Nc1ccc(S(=O)(=O)Nc2nc(-c3ccc(C(C)(C)C)cc3)cs2)cc1	5.98 (active)
COC(=O)c1cn(CC(=O)NCc2cccs2)c2ccccc12	inactive
O=C(NC(=S)Nc1ccc(S(=O)(=O)N2CCOCC2)cc1)c1ccccc1[N+](=O)[O-]	inactive
O=C(Nc1cccnc1)c1ccc(Cl)c([N+](=O)[O-])c1	inactive

SMILES	B-score
Cc1ccc(Nc2nc(N3CCOCC3)nc(N3CCOCC3)n2)cc1Cl	inactive
CN(C)c1ccc(/C=C/C(=O)c2ccc(O)cc2)cc1[N+](=O)[O-]	inactive
CCc1ccc(C2C(C#N)=C(N)N(N3CCOCC3)C3=C2C(=O)CC(C)(C)C3)s1 (stereo unspecified)	4.85 (active)
CC(=O)Nc1ccc(-c2csc(NC=C3C(=O)OC(C)(C)OC3=O)n2)cc1	inactive
Nc1c(-c2ccc(F)cc2)cnn1C1CCS(=O)(=O)C1 (stereo unspecified)	inactive
O=C(Cn1ccc2cc(S(=O)(=O)N3CCCC3)ccc21)NCc1ccccc1	inactive
Cc1ccc(/C=N/NC(=O)CSc2ccccn2)o1	inactive
CC(=O)NCC(O)c1ccc([N+](=O)[O-])cc1 (stereo unspecified)	inactive
O=C(Nc1ccccc1)C1CCN(C(=O)c2ccc(Br)cc2)CC1	inactive
COc1cc2c(cc1OC)C(/C=C/c1ccco1)=NCC2	inactive
O=c1[nH]c(N2CCOCC2)nc2ccccc12	inactive
COc1ccccc1-n1c(-c2cc(-c3ccco3)[nH]n2)n[nH]c1=S	inactive
C=CCNc1nc(N)c([N+](=O)[O-])c(NC2CCCCC2)n1	7.68 (active)
O=C(CSC1=NS(=O)(=O)c2cc(F)ccc2N1)Nc1ccccc1F	inactive
Cc1ccc(C)c(Cn2nnc3c(=O)[nH]c(C(=O)Nc4ccc(F)cc4)nc32)c1	7.87 (active)
Brc1ccc(-c2csc(N/N=C/c3cccnc3)n2)cc1	7.99 (active)
Cc1nc2ccccc2c(=O)n1-c1ccc(NS(=O)(=O)c2ccc(F)cc2F)cc1	inactive
COc1ccc(-c2csc(Nc3ccc(O)cc3)n2)cc1	8.75 (active)
Cc1ccnc(NS(=O)(=O)c2ccc(NC(=O)c3oc4ccc(F)cc4c3C)cc2)n1	inactive
COC(=O)N/N=C/c1cn(CCCOc2ccc(C)cc2)c2ccccc12	inactive
Oc1ccccc1/C=N/n1c(-c2cccs2)n[nH]c1=S	inactive
CS/C(=C\[N+](=O)[O-])Nc1ccc(C)cc1	inactive

SMILES	B-score
O=C(Nc1ccccc1)OCc1cn(-c2ccc(Cl)cc2)nn1	inactive
COc1cccc(OC)c1C(=O)Nc1ccc(Cc2ccncc2)cc1	inactive
COC(=O)c1ccc(Nc2ncnc3sccc23)cc1	inactive
CN1C(=O)/C(=C\c2ccc(-c3ccccc3)o2)SC1=S	inactive
Cc1ccc(CN2CCN(Cc3cccc(C)n3)CC2CCO)cc1 (stereo unspecified)	inactive
O=C(O)C(c1ccccc1)N1C(=O)/C(=C\c2ccc(-c3cccc(Cl)c3)o2)SC1=S (stereo unspecified)	10.3 (active)
CC(C)OCCCNC(=O)CN1C(=O)/C(=C/c2ccccc2F)Oc2ccccc21	inactive
O=C1NC(c2ccc(-c3ccccc3[N+](=O)[O-])o2)C(C(=O)c2ccc(Cl)cc2)C(O)(C(F)(F)F)N1 (stereo unspecified)	8.35 (active)
O=C(/C=C/c1ccc(N2CCOCC2)cc1)c1ccccc1	inactive
CN(C)c1ccc(CNC2C3CC4CC(C3)CC2C4)cc1 (stereo unspecified)	inactive
O=C1NCC(=O)N(Cc2ccccc2)/C1=C/c1ccccc1	inactive
CCOc1ccc(/C=N/NC(=O)C(C)Sc2ccccn2)cc1OCC (stereo unspecified)	inactive
COc1ccccc1N1CCN(S(=O)(=O)CCNC(=O)c2ccc(OC(C)C)cc2)CC1	inactive
O=C(O)c1ccc2c(c1)C(=O)N(c1ccc(/C=C/C(=O)c3ccccc3)cc1)C2=O	24.6 (active)
CC1CCCCC1NC(=O)c1cc(=O)[nH]c2ccccc12 (stereo unspecified)	inactive
CC(=O)c1cccc(NC(=O)C2CCCN2S(=O)(=O)c2cccc3nsnc23)c1 (stereo unspecified)	inactive
O=C(CN1CCC(O)(c2ccccc2)CC1)Nc1ccc2c(c1)OCCO2	inactive
Cc1nn2c(=O)cc(COC(=O)c3ccc(NC(=O)C(C)(C)C)cc3)nc2s1	17.9 (active)
O=C(Nc1cccc(Cl)c1)OCc1ccccn1	inactive
COc1ccc(C(=O)/C=C/c2ccc(OC3CSC3)cc2)cc1	inactive
CCOC(=O)c1ccc(NC(=O)Cc2cccs2)cc1	inactive
O=C1C(=O)N(c2ccccc2)c2ccccc21	inactive

SMILES	B-score
Cc1cc(C)nc(S/C=C/C(=O)c2ccccc2)n1	10.7 (active)
Cc1cc(C)c2[nH]c(=O)c(C(c3nnnn3Cc3ccc4c(c3)OCO4)N3CCCC3)cc2c1 (stereo unspecified)	inactive
Nc1nc(NCC2CCCO2)nc(Nc2ccccc2F)c1[N+](=O)[O-] (stereo unspecified)	inactive
Cc1ccc(C)c2c1cc(C)c1nnc(SCC(=O)Nc3cccc(C(=O)O)c3)n12	inactive
O=C1CCCN1CCCNC(=S)Nc1ccc(F)c(Cl)c1	inactive
CN(CC1CCCN(CCc2cccc(C(F)(F)F)c2)C1)C(=O)c1ccc2nc[nH]c2c1 (stereo unspecified)	inactive
CC1=NN(c2ccc(Cl)c(C(=O)O)c2)C(=O)/C1=C/c1ccc(-c2ccccc2[N+](=O)[O-])o1	inactive
C=CC(COCc1ccccc1)N(Cc1ccccc1)S(=O)(=O)c1ccccc1Br (stereo unspecified)	inactive
CCC(c1nnnn1Cc1ccccc1)N(Cc1cc2cc(OC)ccc2[nH]c1=O)CC1CCCO1 (stereo unspecified)	inactive
CCCCN(C(=O)/C=C/c1ccco1)c1c(N)n(CC(C)C)c(=O)[nH]c1=O	inactive
CCOC(=O)C1CCN(C(c2cc3cc(C)cc(C)c3[nH]c2=O)c2nnnn2C2CCCCC2)CC1 (stereo unspecified)	6.12 (active)
CC(=O)C1C(c2cccc(Oc3ccccc3)c2)NC(=O)NC1(O)C(F)(F)F (stereo unspecified)	inactive
CC1(C)Cc2c(C#N)c(SCc3nc4ccccc4[nH]3)nc(N3CCOCC3)c2CO1	inactive
N#Cc1ccc(/C=C2\CCn3c2nc2cc(C(=O)O)ccc2c3=O)cc1	inactive
CC(Oc1ccccc1)C(=O)Nc1c2c(nn1-c1ccccc1)CS(=O)C2 (stereo unspecified)	inactive
CC(CO)NCC12CC3CC(CC(C3)C1)C2 (stereo unspecified)	inactive
COc1cc2c(cc1OC)C(Nc1ccc(S(N)(=O)=O)cc1)=NC(C)(C)C2	inactive
CN(C(=O)c1cccc([N+](=O)[O-])c1)c1ccccc1C(=O)NCc1ccccc1	inactive
COc1cc(/C=C2/C(=O)NN(c3ccc(F)cc3)C2=O)cc([N+](=O)[O-])c1O	inactive
O=C(CSc1ncn[nH]1)N/N=C/c1ccc(F)cc1	inactive
c1ccc(C[C@H]2CNCCN2CCC23CC4CC(CC(C4)C2)C3)cc1	6.17 (active)
COc1ccc(C(F)(F)F)cc1N/C=C\c1nnnn1-c1ccc(C)cc1	inactive

SMILES	B-score
Cc1nn(-c2ccccc2)c2c1C(c1ccc(F)cc1)C(C#N)=C(N)O2 (stereo unspecified)	inactive
CNc1nccc(-c2ccc(Cl)cc2)c1C#N	inactive
NS(=O)(=O)c1ccc(CCNC(=O)c2ccc([N+](=O)[O-])cc2[N+](=O)[O-])cc1	inactive
Cc1nc(Nc2ccc(S(=O)(=O)N3CCCC3)cc2)c2nnn(Cc3ccccc3)c2n1	inactive
CC(C)=CCCC1(C)C=Cc2c(ccc3c2[nH]c2cc(O)c(C)cc23)O1 (stereo unspecified)	inactive
NC(=O)NC(=O)CSc1nc2cc([N+](=O)[O-])ccc2n1-c1cccc(C(F)(F)F)c1	inactive
O=C(O)CCC(=O)N(Cc1ccccc1)Cc1ccccc1	inactive
CCOc1cc2[nH]c(=S)n(Cc3ccc(C(=O)N4CCN(C)CC4)cc3)c(=O)c2cc1OCC	inactive
COc1ccc(CN(C(=O)CSc2nnc(-c3ccc(OC)c(OC)c3)o2)c2ccc(F)cc2)cc1	inactive
CNc1nc(-c2ccccc2)cc(-c2ccccc2)n1	inactive
COc1ccc2oc(C(=O)OCC(=O)N(CC(C)C)c3c(N)n(Cc4ccccc4)c(=O)[nH]c3=O)c(C)c2c1	inactive
COc1ccccc1CN(C)C(=O)C1(c2ccc(Cl)cc2)CC1	inactive
CS(=O)(=O)N(CC(O)Cn1c2ccccc2c2ccccc21)c1cccc2ccccc12 (stereo unspecified)	7.61 (active)
CCc1ccc(N(C(=O)c2csnn2)C(C(=O)NC2CCCCC2)c2ccncc2)cc1 (stereo unspecified)	inactive
Oc1ccc(Br)cc1C=Nc1ccc2[nH]ncc2c1	inactive
COc1cc2c(cc1OC)C(C(C)C)=NC(C)(C)C2	inactive
CC(C)c1nc(SCC(=O)Nc2cccc(C(=O)O)c2)c2c3c(sc2n1)CCCC3	5.64 (active)
Cc1ccc(NC(=O)N2CCC(c3nc4c(nnn4Cc4c(F)cccc4Cl)c(=O)[nH]3)CC2)cc1	inactive
